Inconclusive results are not listed. Where a call stands in place of a potency, no number is given. The source made the active and inactive calls. Unless noted, calls follow the shape of the dose curve; as a rule, active = well fitted cell-killing curve with a large enough effect in the repeat runs; inconclusive = weak or mixed curves, or effect the other way; inactive = no such curve, though single readings can be large or run the other way.
Potency is read from the fitted curve at half-maximal effect.

Chain of Bile acid receptor (Homo sapiens) (Q96RI1 whole entry, looked up): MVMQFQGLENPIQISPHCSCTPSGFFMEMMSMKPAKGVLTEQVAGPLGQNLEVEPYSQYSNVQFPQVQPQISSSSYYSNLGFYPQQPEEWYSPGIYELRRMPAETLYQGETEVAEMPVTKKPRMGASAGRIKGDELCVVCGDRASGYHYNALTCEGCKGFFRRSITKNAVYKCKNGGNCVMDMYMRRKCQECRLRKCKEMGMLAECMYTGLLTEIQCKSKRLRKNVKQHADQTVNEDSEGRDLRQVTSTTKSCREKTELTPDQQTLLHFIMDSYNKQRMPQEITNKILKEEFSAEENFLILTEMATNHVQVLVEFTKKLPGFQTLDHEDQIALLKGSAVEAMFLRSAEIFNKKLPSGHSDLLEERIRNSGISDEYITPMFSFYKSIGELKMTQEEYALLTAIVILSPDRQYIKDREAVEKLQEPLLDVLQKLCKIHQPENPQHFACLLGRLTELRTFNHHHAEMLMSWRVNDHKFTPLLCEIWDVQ

Test system in the first assay: not listed separately
Put plainly: qHTS assay to identify small molecule agonists of the farnesoid-X-receptor (FXR) signaling pathway - cell viability counter screen (AID 743218). Also: nearly all actives have a fitted effect of over 45% in size. The following applies: FXR-bla HEK293T viability, CellTiter-Glo luminescence, 16 h; series mostly up to 62.6 µM. The method in brief: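 In GeneBLAzer FXR-UAS-bla HEK 293T cells, compounds act for 16 h at 37 C. Cell viability is then scored in the reporter wells by CellTiter-Glo, 30 min at RT, luminescence.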
A general note: Quantitative high-throughput screening tests each substance at several concentrations.
With `COc1cc(NC(C)CCCN)c2ncccc2c1` (stereo unspecified), the Potency result was “inactive”.

On to `CN1CCCN(C(c2ccccc2)c2ccc(Cl)cc2)CC1` (stereo unspecified), for which the Potency is 29.8 µM (active).

For `COc1cc(S(=O)(=O)Nc2ccccc2)c(OC)cc1N`, the Potency result is “inactive”.

As for `CC(C)(C)S`, the Potency result is “inactive”.

Turning to `COc1ccc(/C=C/C(=O)c2ccc(OC)cc2OC)cc1`, the Potency result is “inactive”.

For `NC(=O)CCCCC(N)=O`, the Potency result is “inactive”.

`CN(C)CC/C=C1\c2ccccc2Sc2ccc(Cl)cc21`: the Potency was 23.7 µM (active).

Take `Cc1cccc2sc(N)nc12`: the Potency result is “inactive”.

For `O=C(O)CN1C(=O)c2cccc3cccc(c23)C1=O`, the Potency entry was “inactive”.

Turning to `O=C1NC(=O)c2cccc3cccc1c23`, the Potency result was “inactive”.

With `CCCc1nc2c(C)cc(-c3nc4ccccc4n3C)cc2n1Cc1ccc(-c2ccccc2C(=O)O)cc1`, the Potency result is “inactive”.

For the compound `FC(F)(F)C(F)(F)C(F)(F)C(F)(F)CCI`, the Potency result is “inactive”.

On to `CCN(CC)C(=O)/C(C#N)=C/c1cc(O)c(O)c([N+](=O)[O-])c1`, for which the Potency result is “inactive”.

Take `COc1ccc2nc(S(=O)Cc3ncc(C)c(OC)c3C)[nH]c2c1` (stereo unspecified): the Potency entry is “inactive”.

For the compound `COC(=O)CC(C(C)=O)C(=O)OC` (stereo unspecified), the Potency entry was “inactive”.

For the compound `CC1CCC(C(C)CS)CC1S` (stereo unspecified), the Potency result is “inactive”.

For the compound `CC(C)CC(O)CC(C)C`, the Potency result was “inactive”.

For the compound `COc1ccc(C)cc1`, the Potency result is “inactive”.

As to `Nc1ccn([C@H]2CS[C@@H](CO)O2)c(=O)n1`, the Potency entry was “inactive”.

`Cc1cc(CCC(=O)OCCOCCOCCOC(=O)CCc2cc(C)c(O)c(C(C)(C)C)c2)cc(C(C)(C)C)c1O`: the Potency result is “inactive”.

Regarding `COc1ccc(-n2nc(C(F)F)cc2-c2ccc(S(C)=O)cc2)cc1` (stereo unspecified), the Potency result was “inactive”.

Consider `COC(=O)c1sccc1S(N)(=O)=O`, for which the Potency result was “inactive”.

Take `c1ccc(CCCc2ccncc2)cc1`: the Potency entry was “inactive”.

Consider `Nc1ccc(NC(=O)c2ccc(N)cc2)cc1`, for which the Potency entry was “inactive”.

`Nc1ccc(N=Nc2ccc(N)cc2)cc1`: the Potency entry was “inactive”.

Regarding `CNc1c2c(nn1C)CCCC2`, the Potency result was “inactive”.

The next assay has as its target Bile acid receptor (Homo sapiens) (UniProt Q96RI1). In words: qHTS assay to identify small molecule agonists of the farnesoid-X-receptor (FXR) signaling pathway (AID 743220; active = well fitted activation curve with a large enough effect in the signal ratio in the repeat runs, not every such curve was filed as active; the % refers to the signal ratio). To be noted: HEK293T FXR-UAS-bla, beta-lactamase FRET ratio, 16 h; series mostly up to 62.6 µM. The method in brief:
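Beta-lactamase reporter under UAS control in GeneBLAzer FXR HEK 293T cells (5000/well) measured with LiveBLAzer FRET substrate after 2 h at room temperature. Compound exposure lasted 16 h at 37C.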
With `CN1CCCN(C(c2ccccc2)c2ccc(Cl)cc2)CC1` (stereo unspecified), the Potency entry is “inactive”.

For `COc1cc(S(=O)(=O)Nc2ccccc2)c(OC)cc1N`, the Potency result was “inactive”.

With `CC(C)(C)S`, the Potency result is “inactive”.

`COc1ccc(/C=C/C(=O)c2ccc(OC)cc2OC)cc1`: the Potency entry is “inactive”.

As for `CC(O)Cn1cnc2c1c(=O)n(C)c(=O)n2C` (stereo unspecified), the Potency entry was “inactive”.

With `O=C1NC(=O)c2cccc3cccc1c23`, the Potency result is “inactive”.

For `CCN(Cc1cccc(S(=O)(=O)O)c1)c1ccc(C(=C2C=CC(=[N+](CC)Cc3cccc(S(=O)(=O)O)c3)C=C2)c2ccccc2S(=O)(=O)[O-])cc1`, the Potency entry was “inactive”.

In the case of `COC(=O)CC(C(C)=O)C(=O)OC` (stereo unspecified), the Potency result was “inactive”.

As to `CCCCCCCC(=O)OCCCCCC`, the Potency entry is “inactive”.

With `Cc1cc(CCC(=O)OCCOCCOCCOC(=O)CCc2cc(C)c(O)c(C(C)(C)C)c2)cc(C(C)(C)C)c1O`, the Potency result was “inactive”.

`COC(=O)c1sccc1S(N)(=O)=O`: the Potency entry is “inactive”.

`CNC1CCCN(c2c(F)cc3c(=O)c(C(=O)O)cn(C4CC4)c3c2OC)C1` (stereo unspecified): the Potency result was “inactive”.

As for `c1ccc(CCCc2ccncc2)cc1`, the Potency is 49 µM (active).

In the case of `O=C(c1ccccc1)c1ccc(O)cc1`, the Potency entry is “inactive”.

`CCN(Cc1cccc(S(=O)(=O)O)c1)c1ccc(C(=C2C=CC(=[N+](CC)Cc3cccc(S(=O)(=O)O)c3)C=C2)c2ccc(O)cc2S(=O)(=O)[O-])cc1`: the Potency entry was “inactive”.

Test system in a further assay: not listed separately
In words: qHTS assay to identify small molecule antagonists of the farnesoid-X-receptor (FXR) signaling pathway - cell viability counter screen (AID 743221; active = well fitted cell-killing curve with a large enough effect in the repeat runs, not every such curve was filed as active; also: nearly all actives have a fitted effect of over 50% in size). The following applies: FXR-bla HEK293T viability, CellTiter-Glo luminescence, 16 h; series mostly up to 62.6 µM. A digest of the protocol: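 In GeneBLAzer FXR-UAS-bla HEK 293T cells stimulated with 50 uM chenodeoxycholic acid (final), compounds acted for 16 h at 37 C. Viability was assessed afterwards by CellTiter-Glo luminescence.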
Consider `Cc1cn([C@H]2C[C@H](F)[C@@H](CO)O2)c(=O)[nH]c1=O`, for which the Potency result is “inactive”.

With `CN1CCCN(C(c2ccccc2)c2ccc(Cl)cc2)CC1` (stereo unspecified), the Potency is 26.6 µM (active).

With `COc1cc(S(=O)(=O)Nc2ccccc2)c(OC)cc1N`, the Potency result is “inactive”.

As for `CC(C)(C)S`, the Potency entry is “inactive”.

Turning to `COc1ccc(/C=C/C(=O)c2ccc(OC)cc2OC)cc1`, the Potency entry was “inactive”.

Take `NC(=O)CCCCC(N)=O`: the Potency result was “inactive”.

Consider `CCN(CC)CC(=O)Nc1c(C)cccc1C(=O)OC`, for which the Potency result is “inactive”.

For the compound `Cc1cccc2sc(N)nc12`, the Potency result was “inactive”.

As to `O=C(O)CN1C(=O)c2cccc3cccc(c23)C1=O`, the Potency entry was “inactive”.

Turning to `CCCc1nc2c(C)cc(-c3nc4ccccc4n3C)cc2n1Cc1ccc(-c2ccccc2C(=O)O)cc1`, the Potency result is “inactive”.

Consider `FC(F)(F)C(F)(F)C(F)(F)C(F)(F)CCI`, for which the Potency result was “inactive”.

For `CCN(Cc1cccc(S(=O)(=O)O)c1)c1ccc(C(=C2C=CC(=[N+](CC)Cc3cccc(S(=O)(=O)O)c3)C=C2)c2ccccc2S(=O)(=O)[O-])cc1`, the Potency is 13.9 µM (active).

For the compound `COc1ccc2nc(S(=O)Cc3ncc(C)c(OC)c3C)[nH]c2c1` (stereo unspecified), the Potency entry is “inactive”.

For the compound `CNS(=O)(=O)c1cc(C(=O)N2CCC(CCN3C4CCC3CC(n3c(C)nc5ccccc53)C4)(c3cccc(F)c3)CC2)c(Cl)cc1F` (stereo unspecified), the Potency is 21.9 µM (active).

As for `COC(=O)CC(C(C)=O)C(=O)OC` (stereo unspecified), the Potency entry is “inactive”.

Regarding `CC1CCC(C(C)CS)CC1S` (stereo unspecified), the Potency result is “inactive”.

For `CC(C)CC(O)CC(C)C`, the Potency entry is “inactive”.

As to `Nc1ccn([C@H]2CS[C@@H](CO)O2)c(=O)n1`, the Potency result is “inactive”.

In the case of `COc1ccc(-n2nc(C(F)F)cc2-c2ccc(S(C)=O)cc2)cc1` (stereo unspecified), the Potency entry was “inactive”.

Take `c1ccc(CCCc2ccncc2)cc1`: the Potency result was “inactive”.

Consider `Nc1ccc(NC(=O)c2ccc(N)cc2)cc1`, for which the Potency entry is “inactive”.

As for `CC[C@@H](CO)NCCN[C@@H](CC)CO`, the Potency result was “inactive”.

With `O=C(c1ccccc1)c1ccc(O)cc1`, the Potency result was “inactive”.

Take `Nc1ccc(N=Nc2ccc(N)cc2)cc1`: the Potency result was “inactive”.

Regarding `CNc1c2c(nn1C)CCCC2`, the Potency entry was “inactive”.
